From PubChem BioAssay (Tox21)
Results filed as inconclusive are left out. The source made the active and inactive calls. Unless noted, the call rests on the fitted dose curve; in most records, active means well fitted curve in the direction sought with a large enough effect in the repeat runs; inconclusive means weak or mixed curves; inactive means no such curve, though single readings can be large; an effect the other way counts as inactive or inconclusive.

Tests used:
[1] = qHTS assay to identify small molecule agonists of H2AX (AID 1224845; active means well fitted activation curve with a large enough effect in the signal ratio in the repeat runs, not every such curve was filed as active; the % refers to the signal ratio)
How it was run: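 Wild-type CHO-K1 cells, plated overnight, exposed 3hr at 37C to 15 concentrations (0.76% DMSO final). Lysed, then HTRF anti-pH2AX (S139) cryptate and anti-H2AX-d2 antibodies, 24 hr room temperature; 665/620 nm emission read.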

[2] = qHTS assay to identify small molecule agonists of H2AX - cell viability counter screen (AID 1224847; calls by dose curve; further: top concentration of the series differs between compounds; nearly all actives have a fitted effect of over 30% in size)
How it was run: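 CHO-K1 cells plated overnight at 37C, then exposed 3 h at 37C to compounds at 15 concentrations (0.76% DMSO final). Viability by CellTiter-Glo luminescence after 30 min at room temperature.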

[3] = qHTS RealTime-Glo MT Cell Viability Assay in HepG2 cells - 24 hour (AID 1224867); further: nearly all actives have a fitted effect of over 50% in size
How it was run: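 HepG2 cells were seeded at 600 cells/well together with NanoLuc luciferase and a cell-permeant prosubstrate, preincubated 5 h at 37 C/5% CO2, then pin-dosed with compounds in DMSO. Nonlytic luminescence from viable cells was read at each time point.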

[4] = qHTS RealTime-Glo MT Cell Viability Assay in HEK293 cells - 32 hour (AID 1224868); further: nearly all actives have a fitted effect of over 50% in size; further: potency means the concentration at half of the fitted maximal effect
How it was run: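 HEK293 cells were seeded at 600 cells/well together with NanoLuc luciferase and cell-permeant prosubstrate, preincubated 5 h at 37 C/5% CO2, then given compound in DMSO by pintool. Luminescence from viable-cell prosubstrate reduction was read repeatedly over 40 h.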

[5] = A CellTox Green Cytotoxicity Assay to monitor cytotoxicity in HEK293 cells - 0 hour (AID 1224869); further: nearly all actives have a fitted effect of over 50% in size
How it was run: (§1)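 Fluorescence from a DNA-binding dye excluded by viable cells was measured repeatedly in the same HEK293 wells (600 cells/well) during continuous compound exposure at 37 C. Each assay gives one read point: 0, 8, 16, 24, 32 or 40 h.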

[6] = qHTS RealTime-Glo MT Cell Viability Assay in HepG2 cells - 40 hour (AID 1224870); further: nearly all actives have a fitted effect of over 50% in size
How it was run: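 HepG2 cells (600/well) mixed with RealTime-Glo MT reagent, settled 5 h at 37 C/5% CO2 before compound addition. Nonlytic NanoLuc luminescence from viable-cell prosubstrate reduction read repeatedly during 40 h treatment at 37 C.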

[7] = A CellTox Green Cytotoxicity Assay to monitor cytotoxicity in HEK293 cells - 40 hour (AID 1224871); further: nearly all actives have a fitted effect of over 45% in size
How it was run: as §1

[8] = qHTS assay to identify small molecule agonists of the hypoxia (HIF-1) signaling pathway (AID 1224846; active means well fitted activation curve with a large enough effect in the signal ratio in the repeat runs, not every such curve was filed as active; the % refers to the signal ratio)
How it was run: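 Compounds added to ME-180 cells carrying hypoxia-response-element beta-lactamase reporter (0.5% dialyzed FBS, 5 h preplating), 17 h at 37C; agonist activity detected by CCF4-AM B/G FRET read-out.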

[9] = qHTS assay to identify small molecule antagonists of the estrogen related receptor (ERR) signaling pathway from Tox21 library (AID 1224848); further: nearly all actives have a fitted effect of over 50% in size
How it was run: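 Quantitative high-throughput format: ERR reporter cells (2,000/well) pre-incubated 6 h, treated 18 h at 37 C with compounds in DMSO alongside positive and negative controls, then read by ONE-Glo luminescence.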

[10] = qHTS assay to identify small molecule agonists of the estrogen related receptor (ERR) signaling pathway from Tox21 library (AID 1224849; calls by dose curve; further: nearly all actives have a fitted effect of over 15% in size); conditions: ERR reporter cell line, ONE-Glo luciferase, 18 h; at 92.4 µM (top of the series) unless noted
How it was run: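 Luminescent agonist read-out (One-Glo, 30-minute room-temperature incubation) following 18-hour compound treatment at 37 C of the ERR cell line, which had been plated 6 hours before dosing.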
On the % scale 0 is the no-effect control and ±100 the full control effect.

Cc1ccc(N(CC2=NCCN2)c2cccc(O)c2)cc1
inactive: Potency [1] | Potency [2] | Potency [3] | Potency [4] | Potency [5] | Potency [6] | Potency [7]

CCCCCCCC/C=C\CCCCCCCC(=O)OCCO
inactive: Potency [1] | outcome [8] | Potency [2] | Potency [4] | Potency [5] | Potency [6] | Potency [7]

CC(=O)OC(C)C[N+](C)(C)C (stereo unspecified)
inactive: Potency [1] | Potency [2] | Potency [9] | activity change, positive = activation [10] 7.44% [at 42.5 µM] | Potency [3] | Potency [4] | Potency [6] | Potency [7]

CC[C@H]1OC(=O)[C@H](C)[C@@H](O[C@H]2C[C@@](C)(OC)[C@@H](O)[C@H](C)O2)[C@H](C)[C@@H](O[C@@H]2O[C@H](C)C[C@H](N(C)C)[C@H]2O)[C@](C)(O)C[C@@H](C)CN(C)[C@H](C)[C@@H](O)[C@]1(C)O
inactive: Potency [1] | outcome [8] | Potency [2] | Potency [3] | Potency [5] | Potency [6] | Potency [7]

COc1ccc(-c2cc(=S)ss2)cc1
inactive: Potency [1] | Potency [2] | Potency [3] | Potency [5] | Potency [6] | Potency [7]

O=NN(CCCl)C(=O)NCCCl
inactive: Potency [1] | Potency [2] | Potency [9] | activity change, positive = activation [10] 2.54% [at 42.5 µM] | Potency [3] | Potency [4] | Potency [5] | Potency [6] | Potency [7]

CCCCCCCCCCCCCOS(=O)(=O)O
inactive: Potency [1] | Potency [2] | Potency [3] | Potency [4] | Potency [5] | Potency [6] | Potency [7]

Cc1ccc(Cl)cc1N
inactive: Potency [1] | outcome [8] | Potency [2] | Potency [3] | Potency [4] | Potency [5] | Potency [6] | Potency [7]

C[C@H](CS)C(=O)N1CCC[C@H]1C(=O)O
inactive: Potency [1] | Potency [2] | Potency [3] | Potency [4] | Potency [5] | Potency [6] | Potency [7]

COc1cc(NC(C)CCCN)c2ncccc2c1 (stereo unspecified)
inactive: Potency [1] | Potency [2] | Potency [9] | activity change, positive = activation [10] -9.72% [at 42.5 µM] | Potency [3] | Potency [4] | Potency [5] | Potency [6] | Potency [7]

Cc1cc(CCCOc2c(C)cc(-c3noc(C(F)(F)F)n3)cc2C)on1
inactive: Potency [1] | outcome [8] | Potency [3] | Potency [5] | Potency [6] | Potency [7]

CCN(CC)C(=O)N1CCN(C)CC1
inactive: Potency [1] | Potency [2] | Potency [9] | activity change, positive = activation [10] 6.11% [at 42.5 µM] | Potency [3] | Potency [4] | Potency [5] | Potency [6] | Potency [7]

CCCc1nc2c(C)cc(-c3nc4ccccc4n3C)cc2n1Cc1ccc(-c2ccccc2C(=O)O)cc1
inactive: Potency [1] | Potency [2] | Potency [3] | Potency [5] | Potency [6] | Potency [7]

CCN(CC)CCNC(=O)c1cc(Cl)c(N)cc1OC
inactive: Potency [1] | Potency [2] | Potency [3] | Potency [4] | Potency [5] | Potency [6] | Potency [7]

CNc1c2c(nn1C)CCCC2
inactive: Potency [1] | Potency [2] | Potency [3] | Potency [4] | Potency [5] | Potency [6] | Potency [7]

O=C(O)CCCc1c[nH]c2ccccc12
inactive: Potency [1] | outcome [8] | Potency [9] | activity change, positive = activation [10] 11.9% | Potency [3] | Potency [4] | Potency [5] | Potency [6] | Potency [7]

O=C(NC(Cc1cc(=O)[nH]c2ccccc12)C(=O)O)c1ccc(Cl)cc1 (stereo unspecified)
inactive: Potency [1] | outcome [8] | Potency [2] | Potency [3] | Potency [4] | Potency [5] | Potency [6] | Potency [7]

NC(=O)CCCCC(N)=O
inactive: Potency [1] | outcome [8] | Potency [2] | Potency [3] | Potency [4] | Potency [5] | Potency [6] | Potency [7]

CC(O)Cn1cnc2c1c(=O)n(C)c(=O)n2C (stereo unspecified)
inactive: Potency [1] | Potency [2] | Potency [9] | activity change, positive = activation [10] 0.481% [at 42.5 µM] | Potency [3] | Potency [4] | Potency [5] | Potency [6] | Potency [7]

CNS(=O)(=O)c1cc(C(=O)N2CCC(CCN3C4CCC3CC(n3c(C)nc5ccccc53)C4)(c3cccc(F)c3)CC2)c(Cl)cc1F (stereo unspecified)
active: Potency [4] 5.49 µM
inactive: Potency [1] | Potency [2] | Potency [5] | Potency [7]

COC(=O)Nc1nc2ccc(C(=O)C3CC3)cc2[nH]1
inactive: Potency [1] | outcome [8] | Potency [2] | Potency [3] | Potency [5] | Potency [6] | Potency [7]

CC(=O)C(C)=O
inactive: Potency [1] | Potency [2] | Potency [3] | Potency [4] | Potency [5] | Potency [6] | Potency [7]

O=C(Oc1ccccc1)c1ccc2ccccc2c1O
inactive: Potency [1] | outcome [8] | Potency [9] | Potency [3] | Potency [4] | Potency [5] | Potency [6] | Potency [7]
active: activity change, positive = activation [10] 116%

Nc1c(Cl)cc(Cl)cc1[N+](=O)[O-]
inactive: Potency [1] | outcome [8] | Potency [9] | activity change, positive = activation [10] -2% | Potency [3] | Potency [4] | Potency [5] | Potency [6] | Potency [7]
